# Experimental data from PubChem BioAssay (NCATS).
# Records with an inconclusive call do not appear. The source made the active and inactive calls. Unless noted, how the calls were made is not given here.
# Columns and labels:
# [1] = qHTS profiling of the MIPE4 collection as inhibitors of Plasmodium falciparum (3D7) proliferation (AID 743344);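 further: scaled between DMSO vehicle wells and 0.29 µM artemisinin as full inhibition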; conditions: P. falciparum 3D7 in erythrocytes, SYBR Green DNA fluorescence, 72 h; at 28.5 µM unless noted
# Summary of the method: (§1)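 Erythrocytes infected with P. falciparum (0.3% parasitemia, 2.5% hematocrit) incubated with compounds 72 h at 37 C, 5% CO2. Lysis with saponin/Triton buffer containing SYBR Green I, overnight at room temperature in the dark; DNA fluorescence (485/535 nm) normalised to 0.29 uM artemisinin and DMSO.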
# [2] = qHTS profiling of the MIPE4 collection as inhibitors of Plasmodium falciparum (DD2) proliferation (AID 743345); conditions: P. falciparum Dd2 in erythrocytes, SYBR Green DNA, 72 h; at 28.5 µM unless noted
# Summary of the method: as §1
# [3] = qHTS profiling of the MIPE4 collection as inhibitors of Plasmodium falciparum (DD2) proliferation (Rep 2) (AID 743346); conditions: P. falciparum Dd2 in erythrocytes, SYBR Green DNA, 72 h; at 28.5 µM unless noted
# Summary of the method: as §1
# [4] = qHTS profiling of the MIPE4 collection as inhibitors of Plasmodium falciparum (HB3) proliferation (AID 743347);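 further: plate controls were DMSO vehicle wells for no effect and artemisinin wells for full effect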; conditions: P. falciparum HB3 in erythrocytes, SYBR Green DNA, 72 h; at 28.5 µM unless noted
# Summary of the method: as §1
# [5] = High-throughput drug toxicity screening in the BPDCN cell line Gen2.2 (AID 1224824); conditions: Gen2.2 BPDCN cells; at 45.8 µM (top of the series) unless noted;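 further: cells exposed to compounds for 48 h before reading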
# Summary of the method: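 Gen2.2 cells, 500 per well in phenol red-free RPMI with 10% FBS, exposed to compounds 48 h at 37 C, 5% CO2; viability by CellTiter-Glo luminescence. Percent activity scaled to DMSO (100%) and 9.2 uM bortezomib final (0%).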
# [6] = High-throughput drug toxicity screening in the BPDCN cell line Cal-1 (AID 1224825); conditions: Cal-1 BPDCN cell viability, qHTS; at 45.8 µM (top of the series) unless noted
# Summary of the method: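 Exponentially growing Cal-1 cells, 500 per well in phenol red-free RPMI with 10% FBS, were exposed to compounds for 48 h at 37 °C, 5% CO2. Viability was read by CellTiter-Glo luminescence and normalised to DMSO (100%) and 9.2 uM bortezomib (0%).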
# [7] = qHTS assay for measurement of the activity of small molecule inhibitors on Zika virus induced Caspase-3 activity in human iPSC derived neural progenitor cells (hNPCs) (AID 1224857; active means well fitted inhibition curve with a large enough effect; further: % of control where 0% means no effect; nearly all actives have a fitted effect of over 65% in size)
# Summary of the method: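 Values are percent inhibition of virus-induced caspase-3/7 signal, scaled between uninfected cells and ZIKV-infected cells. Infection used 2 FFU/cell for 6 h after 1 h compound exposure.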
# [8] = qHTS assay for measurement of the activity of small molecule inhibitors on Zika virus induced Caspase-3 activity in human astrocytoma cells (AID 1224859; active means well fitted inhibition curve with a large enough effect;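 further: plate controls were ZIKV-infected untreated cells for no effect and uninfected cells for full effect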)
# Summary of the method: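 Compound added 1 h pre-infection; ZIKV 2 FFU/cell on SNB-19 cells, 6 h, 37 C/5% CO2. Caspase-Glo 3/7 luminescence; values as % inhibition of ZIKV-induced caspase activity.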
# [9] = qHTS Screen of the MIPE 4.0 Collection Against Ewings Sarcoma (TC71) (AID 1259253; active means well fitted inhibition curve with a large enough effect; further: nearly all actives have a fitted effect of over 40% in size; further: potency means the concentration at half of the fitted maximal effect)
# Summary of the method: (§2)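 Compound titrations go onto adherent log-phase cells 4 h after seeding, incubate 48 h at 37C, then CellTiter-Glo luminescence reports viability relative to DMSO and cell-free controls.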
# [10] = qHTS Screen of the MIPE 4.0 Collection Against Ewings Sarcoma (EW8) (AID 1259255; active means well fitted inhibition curve with a large enough effect; further: nearly all actives have a fitted effect of over 35% in size; further: potency means the concentration at half of the fitted maximal effect;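 on viability: 100% = DMSO-treated cells and 0% = medium-only wells without cells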)
# Summary of the method: as §2
# [11] = qHTS Screen of the MIPE 4.0 Collection Against Ewings Sarcoma (TC32) (AID 1259256; active means well fitted inhibition curve with a large enough effect; further: nearly all actives have a fitted effect of over 45% in size; further: potency means the concentration at half of the fitted maximal effect)
# Summary of the method: as §2
# [12] = qHTS Screen of the MIPE 4.0 Collection Against Ewings Sarcoma (RDES) (AID 1259252; active means well fitted inhibition curve with a large enough effect; further: nearly all actives have a fitted effect of over 35% in size; further: potency means the concentration at half of the fitted maximal effect)
# Summary of the method: as §2
smiles,measurement,setting,value
CC1(C)CC(=O)c2c(C(F)(F)F)nn(-c3ccc(C(N)=O)c(NC4CCC(O)CC4)c3)c2C1 (stereo unspecified),"parasite growth, % of DMSO control",[1],5.39%
same,"parasite growth remaining, % of DMSO control (lower = more inhibition)",[2],8.63%
same,"parasite growth, % of control (lower = inhibition)",[3],13%
same,"growth, % of control",[4],3.53%
same,"cell viability, % of control (lower = more cytotoxic)",[5],8.13%
same,viability (% of control),[6],13.5%
same,Potency,[7],inactive
same,Potency,[8],inactive
same,Potency,[9],0.0935 µM (active)
same,Potency,[10],0.148 µM (active)
same,Potency,[11],0.0833 µM (active)
CCC(=C(c1ccc(O)cc1)c1ccc(OCCNC)cc1)c1ccccc1,"parasite growth, % of DMSO control",[1],5.26%
same,"parasite growth remaining, % of DMSO control (lower = more inhibition)",[2],15.1%
same,"parasite growth, % of control (lower = inhibition)",[3],13.1%
same,"growth, % of control",[4],3.87%
same,"cell viability, % of control (lower = more cytotoxic)",[5],16.9%
same,viability (% of control),[6],4.15%
same,Potency,[7],inactive
same,Potency,[8],inactive
same,Potency,[9],20.9 µM (active)
same,Potency,[10],26.4 µM (active)
same,Potency,[11],23.5 µM (active)
COc1cc([C@H]2Oc3cc([C@H]4Oc5cc(O)cc(O)c5C(=O)[C@H]4O)ccc3O[C@H]2CO)ccc1O,"parasite growth, % of DMSO control",[1],7.9%
same,"growth, % of control",[4],12.9%
same,"cell viability, % of control (lower = more cytotoxic)",[5],181%
same,viability (% of control),[6],85.4%
same,Potency,[7],inactive
same,Potency,[8],inactive
same,Potency,[9],14.8 µM (active)
same,Potency,[10],9.35 µM (active)
same,Potency,[11],16.6 µM (active)
Nc1ccn([C@@H]2O[C@H](CO)[C@@H](O)[C@H]2O)c(=O)n1,"parasite growth, % of DMSO control",[1],89.8%
same,"parasite growth remaining, % of DMSO control (lower = more inhibition)",[2],97.8%
same,"parasite growth, % of control (lower = inhibition)",[3],117%
same,"growth, % of control",[4],108%
same,"cell viability, % of control (lower = more cytotoxic)",[5],86.2%
same,viability (% of control),[6],11.3%
same,Potency,[7],inactive
same,Potency,[8],inactive
same,Potency,[9],0.0332 µM (active)
same,Potency,[10],0.0935 µM (active)
Cc1cccc2c1CC[C@H](CN1CCC(c3c(Cl)cccc3Cl)CC1)C[C@@H]2O,"parasite growth, % of DMSO control",[1],8.94%
same,"parasite growth, % of control (lower = inhibition)",[3],25%
same,"growth, % of control",[4],9.19%
same,"cell viability, % of control (lower = more cytotoxic)",[5],140%
same,viability (% of control),[6],43.1%
same,Potency,[7],inactive
same,Potency,[8],inactive
same,Potency,[9],5.9 µM (active)
same,Potency,[10],14.8 µM (active)
CC[C@H](CC#N)OC(=O)N[C@@H](C)c1cccc(NC(=O)Nc2ccc(-c3cnco3)c(OC)c2)c1,"parasite growth, % of DMSO control",[1],12.8%
same,"parasite growth, % of control (lower = inhibition)",[3],17.5%
same,"growth, % of control",[4],9.12%
same,"cell viability, % of control (lower = more cytotoxic)",[5],74.3%
same,viability (% of control),[6],18.6%
same,Potency,[7],inactive
same,Potency,[8],inactive
same,Potency,[9],0.469 µM (active)
same,Potency,[10],0.469 µM (active)
same,Potency,[11],0.469 µM (active)
O=C1CCCC(=O)C1C(=O)c1ccc(C(F)(F)F)cc1[N+](=O)[O-],"parasite growth, % of DMSO control",[1],90.1%
same,"parasite growth remaining, % of DMSO control (lower = more inhibition)",[2],103%
same,"parasite growth, % of control (lower = inhibition)",[3],114%
same,"growth, % of control",[4],93.4%
same,"cell viability, % of control (lower = more cytotoxic)",[5],124%
same,viability (% of control),[6],101%
same,Potency,[7],inactive
same,Potency,[8],inactive
same,Potency,[9],23.5 µM (active)
C[C@@H]1C[C@H]2[C@@H]3CCC4=CC(=O)C=C[C@]4(C)[C@@]3(F)[C@@H](O)C[C@]2(C)[C@@]1(O)C(=O)CO,"parasite growth, % of DMSO control",[1],55.8%
same,"parasite growth remaining, % of DMSO control (lower = more inhibition)",[2],90.6%
same,"parasite growth, % of control (lower = inhibition)",[3],60.4%
same,"growth, % of control",[4],9.35%
same,"cell viability, % of control (lower = more cytotoxic)",[5],184%
same,viability (% of control),[6],55.5%
same,Potency,[7],inactive
same,Potency,[12],inactive
same,Potency,[9],inactive
same,Potency,[10],inactive
same,Potency,[11],inactive
Cc1ccccc1-n1c(Cn2nc(-c3cccc(O)c3)c3c(N)ncnc32)nc2cccc(C)c2c1=O,"parasite growth, % of DMSO control",[1],6.67%
same,"parasite growth remaining, % of DMSO control (lower = more inhibition)",[2],8.31%
same,"parasite growth, % of control (lower = inhibition)",[3],15%
same,"growth, % of control",[4],9.11%
same,"cell viability, % of control (lower = more cytotoxic)",[5],5.88%
same,viability (% of control),[6],10.5%
same,Potency,[7],inactive
same,Potency,[8],inactive
same,Potency,[9],9.35 µM (active)
CCOC(=O)c1c(CSc2ccccc2)n(C)c2cc(Br)c(O)c(CN(C)C)c12,"parasite growth, % of DMSO control",[1],8.99%
same,"parasite growth remaining, % of DMSO control (lower = more inhibition)",[2],10.6%
same,"parasite growth, % of control (lower = inhibition)",[3],12.1%
same,"growth, % of control",[4],2.97%
same,"cell viability, % of control (lower = more cytotoxic)",[5],164%
same,viability (% of control),[6],52.2%
same,Potency,[7],inactive
same,Potency,[8],inactive
same,Potency,[9],16.6 µM (active)
same,Potency,[10],20.9 µM (active)
same,Potency,[11],13.2 µM (active)
Cc1ccc2c(c1)C(=O)[C@]1(O)CCN(c3ccccc3)C1=N2,"parasite growth, % of DMSO control",[1],70.4%
same,"parasite growth remaining, % of DMSO control (lower = more inhibition)",[2],90.7%
same,"parasite growth, % of control (lower = inhibition)",[3],89.8%
same,"growth, % of control",[4],76.8%
same,"cell viability, % of control (lower = more cytotoxic)",[5],91%
same,viability (% of control),[6],34.3%
same,Potency,[7],inactive
same,Potency,[8],inactive
same,Potency,[9],18.7 µM (active)
same,Potency,[10],18.7 µM (active)
same,Potency,[11],inactive
CC[C@@H]([C@H](C)O)n1ncn(-c2ccc(N3CCN(c4ccc(OCC5CO[C@@](Cn6cncn6)(c6ccc(F)cc6F)C5)cc4)CC3)cc2)c1=O (stereo partly specified),"parasite growth, % of DMSO control",[1],6.37%
same,"parasite growth remaining, % of DMSO control (lower = more inhibition)",[2],9.01%
same,"parasite growth, % of control (lower = inhibition)",[3],20.2%
same,"growth, % of control",[4],5.52%
same,"cell viability, % of control (lower = more cytotoxic)",[5],169%
same,viability (% of control),[6],108%
same,Potency,[7],inactive
same,Potency,[8],inactive
same,Potency,[9],inactive
same,Potency,[10],inactive
C=C1[C@H](n2cnc3c(=O)[nH]c(N)nc32)C[C@H](O)[C@H]1CO,"parasite growth, % of DMSO control",[1],53.5%
same,"parasite growth remaining, % of DMSO control (lower = more inhibition)",[2],88%
same,"growth, % of control",[4],42.8%
same,"cell viability, % of control (lower = more cytotoxic)",[5],147%
same,viability (% of control),[6],8.7%
same,Potency,[7],inactive
same,Potency,[12],9.35 µM (active)
same,Potency,[9],14.8 µM (active)
same,Potency,[10],13.2 µM (active)
same,Potency,[11],inactive
